In ChEMBL document CHEMBL2218924, “A broad activity screen in support of a chemogenomic map for kinase signalling research and drug discovery” (Biochem J, 2013):

Experiments:
[1] = target: Focal adhesion kinase 1 (Homo sapiens) (UniProt Q05397); conditions: at 10 µM
[2] = target: Fibroblast growth factor receptor 1 (Homo sapiens) (UniProt P11362); conditions: at 1 µM
[3] = target: Fibroblast growth factor receptor 1 (Homo sapiens) (UniProt P11362); conditions: at 10 µM
[4] = target: Fibroblast growth factor receptor 2 (Homo sapiens) (UniProt P21802); conditions: at 1 µM
Chain of Fibroblast growth factor receptor 2 (Homo sapiens) (P21802 22-821 limits assumed): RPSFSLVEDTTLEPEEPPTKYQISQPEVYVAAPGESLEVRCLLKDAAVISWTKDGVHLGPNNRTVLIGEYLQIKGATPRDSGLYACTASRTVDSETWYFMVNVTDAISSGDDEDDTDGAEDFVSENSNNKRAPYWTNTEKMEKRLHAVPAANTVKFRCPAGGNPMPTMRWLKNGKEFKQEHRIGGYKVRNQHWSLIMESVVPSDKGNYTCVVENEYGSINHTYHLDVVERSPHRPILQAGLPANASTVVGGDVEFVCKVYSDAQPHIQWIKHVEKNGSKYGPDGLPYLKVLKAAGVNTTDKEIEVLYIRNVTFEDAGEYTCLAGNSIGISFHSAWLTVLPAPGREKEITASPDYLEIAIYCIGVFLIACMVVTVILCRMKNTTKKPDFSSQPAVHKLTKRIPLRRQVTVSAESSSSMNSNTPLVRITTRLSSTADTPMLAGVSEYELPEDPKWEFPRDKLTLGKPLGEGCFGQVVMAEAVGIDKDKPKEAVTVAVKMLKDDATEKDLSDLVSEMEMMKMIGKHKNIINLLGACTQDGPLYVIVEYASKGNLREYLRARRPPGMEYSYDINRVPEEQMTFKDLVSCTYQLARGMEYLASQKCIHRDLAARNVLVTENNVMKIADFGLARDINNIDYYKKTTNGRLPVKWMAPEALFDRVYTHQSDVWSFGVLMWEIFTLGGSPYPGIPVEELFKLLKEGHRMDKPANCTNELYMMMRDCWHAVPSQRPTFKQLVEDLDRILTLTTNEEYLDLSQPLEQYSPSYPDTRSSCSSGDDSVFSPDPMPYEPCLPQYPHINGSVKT

[5] = target: Fibroblast growth factor receptor 2 (Homo sapiens) (UniProt P21802); conditions: at 10 µM
[6] = target: Fibroblast growth factor receptor 3 (Homo sapiens) (UniProt P22607); conditions: at 1 µM
Chain of Fibroblast growth factor receptor 3 (Homo sapiens) (P22607 23-806 limits assumed): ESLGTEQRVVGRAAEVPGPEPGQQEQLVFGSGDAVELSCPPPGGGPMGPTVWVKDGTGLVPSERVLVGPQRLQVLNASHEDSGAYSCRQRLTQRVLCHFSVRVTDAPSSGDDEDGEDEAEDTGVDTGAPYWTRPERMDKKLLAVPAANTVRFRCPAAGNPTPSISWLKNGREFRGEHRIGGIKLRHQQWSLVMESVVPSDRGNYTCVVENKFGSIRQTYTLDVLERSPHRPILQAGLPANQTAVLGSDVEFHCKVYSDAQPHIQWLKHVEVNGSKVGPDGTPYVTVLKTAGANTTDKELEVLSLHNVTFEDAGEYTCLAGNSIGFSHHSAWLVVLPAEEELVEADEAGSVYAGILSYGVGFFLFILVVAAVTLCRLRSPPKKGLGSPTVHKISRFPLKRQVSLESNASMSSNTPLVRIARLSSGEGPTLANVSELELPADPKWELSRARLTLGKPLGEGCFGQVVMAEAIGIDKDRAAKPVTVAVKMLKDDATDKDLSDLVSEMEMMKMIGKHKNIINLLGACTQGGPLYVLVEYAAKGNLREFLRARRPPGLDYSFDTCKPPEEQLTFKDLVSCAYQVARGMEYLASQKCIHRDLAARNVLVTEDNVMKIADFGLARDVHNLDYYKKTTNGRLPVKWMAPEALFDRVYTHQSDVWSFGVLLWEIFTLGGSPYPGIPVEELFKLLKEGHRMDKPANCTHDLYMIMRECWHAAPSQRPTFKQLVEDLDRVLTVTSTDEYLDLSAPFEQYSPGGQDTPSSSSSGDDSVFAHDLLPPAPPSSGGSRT

[7] = target: Fibroblast growth factor receptor 3 (Homo sapiens) (UniProt P22607); conditions: at 10 µM
[8] = target: Fibroblast growth factor receptor 4 (Homo sapiens) (UniProt P22455); conditions: at 1 µM
Chain of Fibroblast growth factor receptor 4 (Homo sapiens) (P22455 22-802 limits assumed): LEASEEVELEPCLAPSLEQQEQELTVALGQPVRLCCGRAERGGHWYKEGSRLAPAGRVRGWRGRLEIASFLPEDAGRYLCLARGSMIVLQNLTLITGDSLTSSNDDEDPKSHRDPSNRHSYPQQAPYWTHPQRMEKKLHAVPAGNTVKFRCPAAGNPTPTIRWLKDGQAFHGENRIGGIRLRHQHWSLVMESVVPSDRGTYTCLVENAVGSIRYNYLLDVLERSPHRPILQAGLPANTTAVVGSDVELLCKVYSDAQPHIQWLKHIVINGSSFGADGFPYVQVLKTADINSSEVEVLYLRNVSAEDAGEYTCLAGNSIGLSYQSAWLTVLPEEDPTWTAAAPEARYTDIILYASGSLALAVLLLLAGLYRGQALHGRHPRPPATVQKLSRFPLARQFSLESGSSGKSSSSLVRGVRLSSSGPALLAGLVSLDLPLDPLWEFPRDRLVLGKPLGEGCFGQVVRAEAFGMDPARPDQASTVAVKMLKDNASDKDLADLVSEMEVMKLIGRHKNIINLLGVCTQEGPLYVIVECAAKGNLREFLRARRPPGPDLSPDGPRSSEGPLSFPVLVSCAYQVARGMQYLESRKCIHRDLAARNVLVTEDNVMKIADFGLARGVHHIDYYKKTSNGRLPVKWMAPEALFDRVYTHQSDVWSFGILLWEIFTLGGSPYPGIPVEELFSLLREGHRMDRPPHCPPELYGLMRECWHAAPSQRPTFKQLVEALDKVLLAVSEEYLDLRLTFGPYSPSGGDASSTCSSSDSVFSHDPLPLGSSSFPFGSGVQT

[9] = target: Fibroblast growth factor receptor 4 (Homo sapiens) (UniProt P22455); conditions: at 10 µM
[10] = target: Tyrosine-protein kinase Fer (Homo sapiens) (UniProt P16591); conditions: at 1 µM
Chain of Tyrosine-protein kinase Fer (Homo sapiens) (P16591 whole entry, looked up): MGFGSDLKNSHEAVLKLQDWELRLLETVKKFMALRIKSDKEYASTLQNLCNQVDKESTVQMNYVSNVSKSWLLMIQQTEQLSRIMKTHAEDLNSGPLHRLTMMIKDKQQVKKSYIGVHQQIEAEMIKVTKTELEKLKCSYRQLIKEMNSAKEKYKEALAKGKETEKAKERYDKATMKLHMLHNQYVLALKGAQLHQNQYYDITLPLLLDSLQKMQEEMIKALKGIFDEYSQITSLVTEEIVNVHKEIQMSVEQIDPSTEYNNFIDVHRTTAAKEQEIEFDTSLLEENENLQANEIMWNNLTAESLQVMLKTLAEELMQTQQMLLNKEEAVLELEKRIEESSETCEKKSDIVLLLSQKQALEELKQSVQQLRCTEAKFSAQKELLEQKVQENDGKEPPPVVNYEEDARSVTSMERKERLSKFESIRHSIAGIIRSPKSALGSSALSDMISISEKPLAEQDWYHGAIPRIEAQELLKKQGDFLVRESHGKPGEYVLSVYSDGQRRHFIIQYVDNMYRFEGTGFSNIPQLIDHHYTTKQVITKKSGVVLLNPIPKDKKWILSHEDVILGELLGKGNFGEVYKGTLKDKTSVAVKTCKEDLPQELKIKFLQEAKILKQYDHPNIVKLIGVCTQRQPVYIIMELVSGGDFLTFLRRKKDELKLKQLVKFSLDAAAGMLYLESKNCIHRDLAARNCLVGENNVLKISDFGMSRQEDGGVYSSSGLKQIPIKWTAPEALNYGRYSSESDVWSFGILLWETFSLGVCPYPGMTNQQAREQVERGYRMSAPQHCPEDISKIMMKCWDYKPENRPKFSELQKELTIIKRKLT

Chain of Fibroblast growth factor receptor 1 (Homo sapiens) (P11362 22-822 limits assumed): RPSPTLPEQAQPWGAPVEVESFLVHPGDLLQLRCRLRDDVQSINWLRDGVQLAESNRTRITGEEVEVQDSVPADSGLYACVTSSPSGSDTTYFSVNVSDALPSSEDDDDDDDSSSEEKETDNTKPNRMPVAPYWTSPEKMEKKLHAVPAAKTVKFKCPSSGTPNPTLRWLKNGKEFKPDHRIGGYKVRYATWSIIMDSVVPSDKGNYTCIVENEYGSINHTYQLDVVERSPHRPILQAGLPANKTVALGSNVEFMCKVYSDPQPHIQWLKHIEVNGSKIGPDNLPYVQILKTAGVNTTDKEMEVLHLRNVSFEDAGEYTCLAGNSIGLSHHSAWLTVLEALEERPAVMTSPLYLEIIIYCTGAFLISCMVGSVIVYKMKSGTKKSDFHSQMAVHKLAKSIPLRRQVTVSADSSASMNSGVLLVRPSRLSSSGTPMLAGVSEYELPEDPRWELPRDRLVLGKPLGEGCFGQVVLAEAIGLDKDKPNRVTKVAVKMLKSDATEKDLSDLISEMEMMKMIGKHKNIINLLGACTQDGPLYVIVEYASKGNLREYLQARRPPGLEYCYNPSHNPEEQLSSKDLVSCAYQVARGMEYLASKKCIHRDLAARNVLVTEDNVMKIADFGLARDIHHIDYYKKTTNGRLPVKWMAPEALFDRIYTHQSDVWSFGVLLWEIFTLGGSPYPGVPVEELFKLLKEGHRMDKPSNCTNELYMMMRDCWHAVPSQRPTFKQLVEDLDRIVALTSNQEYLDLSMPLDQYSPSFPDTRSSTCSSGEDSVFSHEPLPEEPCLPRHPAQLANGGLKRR
Chain of Focal adhesion kinase 1 (Homo sapiens) (Q05397 2-1052 limits assumed): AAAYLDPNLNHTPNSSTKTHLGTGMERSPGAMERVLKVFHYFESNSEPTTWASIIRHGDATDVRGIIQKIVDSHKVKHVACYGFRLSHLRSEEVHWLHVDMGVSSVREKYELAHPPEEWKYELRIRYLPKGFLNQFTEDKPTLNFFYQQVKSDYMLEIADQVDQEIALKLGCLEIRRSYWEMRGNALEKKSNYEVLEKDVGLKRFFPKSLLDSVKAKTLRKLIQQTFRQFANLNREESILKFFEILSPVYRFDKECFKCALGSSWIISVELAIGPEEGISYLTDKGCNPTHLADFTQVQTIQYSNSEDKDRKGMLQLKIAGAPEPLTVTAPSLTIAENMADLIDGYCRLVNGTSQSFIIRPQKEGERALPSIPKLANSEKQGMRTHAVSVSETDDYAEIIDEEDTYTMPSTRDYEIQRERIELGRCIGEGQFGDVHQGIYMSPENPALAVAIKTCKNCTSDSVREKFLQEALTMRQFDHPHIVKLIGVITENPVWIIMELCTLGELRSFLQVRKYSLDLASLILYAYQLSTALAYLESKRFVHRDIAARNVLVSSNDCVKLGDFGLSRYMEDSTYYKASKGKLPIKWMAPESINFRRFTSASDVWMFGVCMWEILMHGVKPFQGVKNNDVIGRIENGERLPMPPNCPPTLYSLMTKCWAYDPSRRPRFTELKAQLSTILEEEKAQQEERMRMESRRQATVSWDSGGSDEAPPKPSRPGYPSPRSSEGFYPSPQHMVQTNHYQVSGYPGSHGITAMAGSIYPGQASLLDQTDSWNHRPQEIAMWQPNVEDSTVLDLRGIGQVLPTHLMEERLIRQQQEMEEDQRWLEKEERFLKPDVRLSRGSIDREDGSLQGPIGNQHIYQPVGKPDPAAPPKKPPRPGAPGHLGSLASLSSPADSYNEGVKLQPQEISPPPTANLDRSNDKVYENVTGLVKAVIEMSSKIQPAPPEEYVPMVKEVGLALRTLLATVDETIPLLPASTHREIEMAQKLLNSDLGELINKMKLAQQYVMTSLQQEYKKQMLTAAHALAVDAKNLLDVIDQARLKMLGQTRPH

Row | Structure (SMILES) | residual activity [1] [%] | residual activity [2] [%] | residual activity [3] [%] | residual activity [4] [%] | residual activity [5] [%] | residual activity [6] [%] | residual activity [7] [%] | residual activity [8] [%] | residual activity [9] [%] | residual activity [10] [%]
1 | COc1ccc2c(c1)/C(=C/c1cnc[nH]1)C(=O)N2 | 25 | 65 | 3 | 53 | 12 | 61 | 14 | – | – | –
2 | O=[N+]([O-])/C=C/c1ccc2c(c1)OCO2 | 72 | 115 | 94 | 108 | 97 | 104 | 107 | 135 | 104 | 114
3 | COc1cc(OC)c(/C=C2\C(=O)Nc3ccccc32)c(OC)c1 | 81 | 107 | 88 | 102 | 90 | – | – | – | – | 97
4 | O=c1[nH]c2ccccc2n1C1CCN(Cc2ccc(-c3nc4cc5[nH]cnc5cc4nc3-c3ccccc3)cc2)CC1 | 87 | 112 | 38 | 111 | 78 | 115 | 99 | 111 | 88 | 112
5 | CCc1nc(-c2ccc(OC)cc2)[nH]c1-c1ccncc1 | 81 | 104 | 80 | 121 | – | – | 124 | 102 | 109 | 104
6 | C[S+]([O-])c1ccc(-c2nc(-c3ccc(F)cc3)c(-c3ccncc3)[nH]2)cc1 (stereo unspecified) | 115 | 142 | 90 | 99 | 81 | 115 | 99 | 110 | 97 | 107
7 | CCn1cnc2c(Nc3cccc(Cl)c3)nc(N[C@@H]3CCCC[C@@H]3N)nc21 | 12 | 76 | 11 | – | 34 | 113 | 53 | 118 | 79 | 85
8 | c1cc(-c2cnn3cc(-c4ccc(OCCN5CCCCC5)cc4)cnc23)ccn1 | – | 47 | 5 | – | – | – | – | – | 72 | –
9 | CC(C)[C@H](CO)Nc1nc(Nc2cccc(Cl)c2)c2ncn(C(C)C)c2n1 | 13 | 98 | 15 | – | – | – | 56 | 118 | – | 90
10 | O=C1NC(=O)c2c1c1c3ccccc3n3c1c1c2c2ccccc2n1C1CCC3O1 | – | 72 | 41 | 83 | 78 | 82 | 92 | – | – | 33
11 | N/C(=N\[N+](=O)[O-])N/N=C\c1ccc(-c2cccc([N+](=O)[O-])c2)o1 | – | – | – | – | 92 | 95 | 92 | – | – | –
12 | COc1cc2ncnc(Nc3ccc(OCc4ccccc4)cc3)c2cc1OC | 81 | 88 | 69 | 100 | 109 | 97 | 100 | 122 | 99 | 111
13 | COc1ccc2c(c[n+](C)c3c4cc5c(cc4ccc23)OCO5)c1OC | 93 | 85 | 44 | – | – | – | 57 | – | 100 | –
14 | O=C1Nc2ccc3ncsc3c2/C1=C/c1c[nH]cn1 | 13 | 9 | 1 | 18 | 3 | 19 | 9 | 112 | 84 | –
15 | CC(C)(C)c1cc(C=C(C#N)C#N)cc(Br)c1O | 104 | 108 | – | 99 | 105 | 126 | 99 | 118 | 102 | 120
16 | O=C1c2ccccc2-c2nc3nnnn3nc21 | – | 113 | 81 | 118 | 135 | 125 | 132 | 118 | 106 | 112
17 | COC(=O)[C@@]1(O)C[C@H]2O[C@]1(C)n1c3ccccc3c3c4c(c5c6ccccc6n2c5c31)C(=O)NC4 | 5 | 10 | 11 | 20 | 2 | 17 | 2 | 88 | 36 | 2
